Source: PubChem
Only some compounds are listed: those with a hit (about 2.2% of all), similar ones and a draw of the others.
SUMO Mot1 rescue: yeast Mot1-301 growth rescue at high temperature, primary screen, SUMOylation pathway inhibitor project, S. cerevisiae, ATP luminescence, 38.5C; S. cerevisiae Mot1-301 growth rescue; percent above DMSO median, 100 means doubled; growth rescue, % at 18.8 µM; 320,000 tested, 1% active;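 active means every valid replicate shows activation above 250% relative to neutral control wells; inactive means the rest, any valid replicate at or below 250%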;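 further: OY570 slx delta 5 strain wells were the positive control but not used for scaling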
Efflux pump inh: inhibitors of Candida efflux pumps in yeast, primary screen, S. cerevisiae, Nile Red, multiplex | 330,000 tested, 0.44% active | inhibition, % at 10 µM | S. cerevisiae Candida pump triplex | AID 485275, 2010;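 active means plate passing quality check with inhibition over a set limit, or well fluorescence over plate mean plus 4 SD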;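 further: Nile Red retained in pooled yeast measured as flow cytometry median fluorescence; 0% = buffer negative control and 100% = Enniatin B positive control; higher means more Nile Red kept so more efflux inhibition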
SKN-1 block: suppressors of acrylamide-induced Pgst-4::GFP reporter in worms, primary screen, SKN-1 inhibitor project, whole organism, uHTS, GFP/RFP fluorescence ratio, strain VP596 | 360,000 tested, 0.49% active | AID 624304, 2012 | C. elegans VP596 Pgst-4::GFP/RFP ratio, 24 h | inhibition, % at 21.8 µM;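 active means interference check ratio from 0.5 to 1.5 plus GFP to RFP signal ratio inhibition reaching or exceeding a fixed threshold, cut at about 30% in these data, passing the limit was not always enough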
HGIII-sPLA2 inh: human group III sPLA2 inhibitors, primary screen, biochemical, QFRET, BODIPY PC-A2 liposome substrate. Group 3 secretory phospholipase A2 (Homo sapiens), Q9NZ20. QFRET BODIPY PC-A2 liposome hydrolysis, fluorescence. inhibition, % at 12.2 µM. 370,000 tested, 0.56% active;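 active means inhibition above mean plus 3 SD of compounds lying within the high and low control bounds, cut at about 19% in these data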;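 further: 0% = median of test compound wells and 100% = no enzyme DMSO wells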
Target sequence (Q9NZ20 whole entry, looked up): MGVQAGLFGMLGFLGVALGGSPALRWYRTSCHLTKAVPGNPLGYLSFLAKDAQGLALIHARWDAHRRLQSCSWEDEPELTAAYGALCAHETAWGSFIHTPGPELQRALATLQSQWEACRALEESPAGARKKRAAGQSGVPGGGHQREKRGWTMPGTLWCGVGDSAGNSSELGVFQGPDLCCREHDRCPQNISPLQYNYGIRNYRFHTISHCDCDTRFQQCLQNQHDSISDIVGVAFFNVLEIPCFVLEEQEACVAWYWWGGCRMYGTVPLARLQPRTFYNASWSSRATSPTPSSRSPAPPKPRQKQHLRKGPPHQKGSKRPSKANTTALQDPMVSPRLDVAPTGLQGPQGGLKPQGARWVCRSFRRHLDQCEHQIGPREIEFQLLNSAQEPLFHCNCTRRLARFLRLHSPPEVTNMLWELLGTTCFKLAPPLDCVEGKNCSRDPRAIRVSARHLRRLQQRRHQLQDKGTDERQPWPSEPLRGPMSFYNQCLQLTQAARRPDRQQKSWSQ
sPLA2 confirm: human group III sPLA2 inhibitors, confirmation, biochemical, QFRET, triplicate | shares compounds with HGIII-sPLA2 inh | recombinant hGIII-sPLA2, BODIPY PC-A2 QFRET fluorescence | inhibition, % at 12.2 µM | 2,000 tested, 34% active | AID 743280, 2014;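 active means mean inhibition across triplicates above the hit cutoff set in the earlier primary screen, cut at about 19% in these data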;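 further: 0% = enzyme with DMSO and 100% = DMSO wells lacking enzyme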
BODIPY interf: 535nm fluorescence optical interference, confirmation, artefact control for HGIII-sPLA2 inhibitor project, biochemical, QFRET; 2,000 tested, 8.5% active; shares compounds with HGIII-sPLA2 inh; inhibition, % at 12.2 µM; BODIPY FL product fluorescence interference;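 active means average inhibition above the solvent-only control mean plus 3 SD, cut at about 6% in these data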;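 further: 0% = DMSO with substrate plus product and 100% = DMSO with substrate alone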
BODIPY interf DR: 535nm fluorescence optical interference, dose response, artefact control for HGIII-sPLA2 inhibitor project, biochemical, QFRET; shares compounds with HGIII-sPLA2 inh; BODIPY FL product fluorescence interference, cell-free; IC50, µM; 240 tested, under 10 active;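 active means IC50 at or below 10 µM; inactive means IC50 above 10 µM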
Starred values were filed as active, the others as inactive; nt = no result given.

SMILES | SUMO Mot1 rescue | Efflux pump inh | SKN-1 block | HGIII-sPLA2 inh | sPLA2 confirm | BODIPY interf | others
CCOC(=O)c1cnn(-c2ccccc2)c1NC(=O)CN1CCCCC1 | -10 | 0 | 11 | 21* | -1 | -7
Cc1ccc2c(c1)[C@H]1[C@H](CO2)[C@H](c2ccccc2)[C@]2(C)C(=O)Nc3cc(Cl)ccc3C(=O)N12 | 72 | 0 | -11 | nt | nt | nt
CC(C)(C)c1cc(Cl)c(O)c(NC(=S)NC(=O)c2cccnc2)c1 | 5 | 0 | -12 | 25* | 23* | 1
Cc1ccc(C(=O)OCC(=O)NC(C)C)cc1S(=O)(=O)N1CCOCC1 | -25 | 0 | -3 | 0 | nt | nt
CN(C)c1ccc(-c2cc(O)c3ncccc3c2)cc1 | -20 | 0 | 1 | 27* | 18 | -7
COc1ccc(C(=O)c2[nH]c(N)c(C(N)=O)c2-c2ccc(OC)c(OC)c2)cc1 | nt | nt | -6 | 1 | nt | nt
O=C(CCc1c[nH]c2ccccc12)Nc1ccc(Nc2ccncc2)cc1 | nt | nt | nt | -55 | nt | nt
CCOC(=O)Cn1c(=O)c2c(nc3n2CCCN3Cc2ccccc2)n(C)c1=O | -17 | 0 | 7 | 2 | nt | nt
Cc1cc(C)c2nc(NNC(=O)c3cc(-c4cccs4)nc4ccccc34)sc2c1 | 298 | 0 | 20 | 37* | 34* | 0 | BODIPY interf DR=>122
COc1cc2c(cc1OC)C(c1ccccc1)=NCC2 | -6 | 0 | 2 | 27* | 0 | -11
Cc1cccc(C(=O)NC(=S)NNC(=O)c2ccc(Cl)cc2)c1 | -13 | 0 | 15 | 24* | 40* | 5 | BODIPY interf DR=>122
CCOC(=O)Cn1c(=O)cc(C)c2ccccc21 | -16 | 0 | 0 | -1 | nt | nt
O=C(NC1CCCC1)C1CCCN(S(=O)(=O)c2cccc3cccnc23)C1 (configuration not stated) | -6 | 0 | -20 | 13 | nt | nt
Cc1cnc(C(=O)OCC(=O)N2C(C)CCCC2C)cn1 (configuration not stated) | 8 | 0 | 16 | 6 | nt | nt
COc1ccc(CC(N)c2csc(Nc3cc(Oc4ccccc4)ncn3)n2)cc1 (configuration not stated) | nt | nt | 15 | 10 | nt | nt
COc1ccccc1N(C(C)=O)C1=C(Cl)C(=O)c2ccccc2C1=O | nt | nt | 5 | 21* | 38* | 6 | BODIPY interf DR=>122
NC(c1csc(Nc2cc(NCc3ccco3)ncn2)n1)c1ccccc1Cl (configuration not stated) | nt | nt | -3 | 23* | -5 | -3
CCCCNC(=S)Nc1ccc2cn[nH]c2c1 | nt | 0 | -3 | 21* | 6 | -1
CC(OC(=O)Cn1[nH]c(=O)c2ccccc2c1=O)C(=O)Nc1cccc(Cl)c1 (configuration not stated) | 13 | 0 | -22 | -7 | nt | nt
COC(=O)[C@]12C[C@H](CC(=O)NCC34CC5CC(CC(C5)C3)C4)C(=O)N(Cc3ccc4c(c3)OCO4)C1=C[C@H](COCc1ccccc1)O[C@@H]2C | nt | nt | nt | -5 | nt | nt
O=[N+]([O-])c1ccccc1/C=N/n1c(-c2ccccc2)n[nH]c1=S | -12 | 0 | 29 | 20* | 29* | 1
O=C(Nc1nc(-c2ccc(Br)cc2)cs1)c1cccnc1 | -13 | 0 | 14 | 3 | nt | nt
COC(=O)C1=C(C)N(C)C(=NCC2CC2)NC1c1ccc(Cl)cc1 (configuration not stated) | nt | nt | nt | 6 | nt | nt
Cc1cccc(-n2cnc(C(=O)NNC(=S)Nc3ccc(Cl)cc3)c2)n1 | 20 | 0 | -1 | 34* | 59* | 7.9*
O=C1c2ccccc2CN1CCSC(=S)N1CCSCC1 | 3 | 0 | nt | nt | nt | nt
SMILES | SUMO Mot1 rescue | Efflux pump inh | SKN-1 block | HGIII-sPLA2 inh | sPLA2 confirm | BODIPY interf | others
Cc1ccc(O)c(NC(=S)NC(=O)C(C)C)c1 | 9 | 0 | -4 | 21* | 11 | -5
CCOC(=O)c1[nH]c2ccc(F)cc2c1NC(=O)CCN1CCSCC1 | -29 | 0 | 10 | 1 | nt | nt
Nc1ccc(N2CCCCCC2)cc1 | 41 | 0 | nt | nt | nt | nt
CCOC(=O)C1=CCN(S(=O)(=O)c2ccc(F)cc2)C1c1ccc(Cl)c(Cl)c1 (configuration not stated) | nt | nt | 10 | -8 | nt | nt
O=[N+]([O-])c1ccc(Cl)c(C2Nc3cccc4cccc(c34)N2)c1 | -37 | 0 | 17 | 32* | 57* | 18*
O=C(Nc1ccc(F)cc1Cl)C1CCN(C(=O)Nc2ccccc2)CC1 | 1 | 0 | -9 | 2 | nt | nt
Cc1n[nH]c(=S)n1/N=C/c1ccccc1 | -9 | 0 | 4 | 22* | 21* | -6
Nc1ccn([C@@H]2O[C@H](C(=O)N[C@H](Cc3ccccc3)C(=O)N3CCN(C(=O)N4CCCCC4)CC3)[C@@H](O)[C@H]2O)c(=O)n1 | nt | nt | nt | -3 | nt | nt
CC(C)[C@H](NC(=O)c1ccc(Cl)cc1)C(=O)Nc1cccc(S(=O)(=O)N2CCOCC2)c1 | nt | nt | -10 | -9 | nt | nt
Cc1ccc(C)c(NC(=O)NNC(=O)c2cc3ccccc3cc2O)c1 | 18 | 0 | -11 | 22* | 22* | 3
Cc1ccc([N+](=O)[O-])c(-c2n[nH]c(=S)n2-c2cccc(Cl)c2)c1 | 4 | 0 | -1 | 31* | 22* | 6.6*
O=C1C(=O)N(Cc2ccc(-c3ccccc3)cc2)c2ccc(OC(F)(F)F)cc21 | nt | nt | nt | 26* | 34* | 1 | BODIPY interf DR=>122
COc1ccccc1NC(=O)c1ccc(SCC(=O)NCc2ccccc2Cl)c([N+](=O)[O-])c1 | -5 | 0 | -1 | 21* | 8 | -2
O=[N+]([O-])c1ccc(S(=O)(=O)NCC(c2ccc3c(c2)OCO3)N2CCOCC2)cc1 (configuration not stated) | nt | nt | -2 | -6 | nt | nt
O=C1/C(=C\c2ccc(O)cc2)SC(=S)N1Cc1ccccc1 | 29 | 0 | -1 | -35 | nt | nt
COc1ccc(C(=O)NC(=S)NNC(=O)c2c(-c3ccccc3)noc2C)cc1OC | -19 | 0 | 12 | 20* | 29* | -10 | BODIPY interf DR=>122
O=C(CCN1CCc2ccccc2C1)Nc1ccc(F)c(F)c1 | 386 | 0 | 0 | -2 | nt | nt
CC(C)c1ccc(NC(=O)Nc2nc(C(N)COCc3ccccc3)cs2)cc1 (configuration not stated) | nt | nt | 5 | 22* | 8 | -3
O=C(NNc1nc2ccc(Cl)cc2s1)c1cc(-c2cccs2)nc2ccccc12 | -8 | 0 | 4 | 28* | 35* | 13*
